Screens as filed in PubChem BioAssay.
Six1-Eya2 blk: inhibitors of human Six1/Eya2 interaction; Q15475+O00167; AlphaScreen GST-Six1/His-Eya2 binding, biochemical; active compounds read low; activity change, % (no concentration beside the values); hit rate 0.56% among 360,000; in the data active means activity change below about -65%; inconclusive means mostly about -30% to -63%; further: on the % scale 0 is the no-effect control and ±100 the full control effect
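Compounds are tested against tagged Six1 and Eya2 proteins bridged by glutathione donor and nickel acceptor beads; after a one-hour incubation at 37 °C without light, AlphaScreen emission is recorded.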
JMJD2A Tudor inh: JMJD2A Tudor domain (human) inhibition; O75164; AlphaScreen JMJD2A-Tudor / H3K4me3 peptide binding; Potency, µM (series often up to 114 µM), inactives show at the highest dose activity change, negative = inhibition, actives largely listed as inhibitors; hit rate 4.4% among 390,000; AID 504339; further: potency means the concentration at half of the fitted maximal effect; on the % scale 0 is the no-effect control and ±100 the full control effect; nearly all actives have a fitted effect of over 50% in size
HP1b chromo inh: inhibitors of HP1-beta chromodomain binding to methylated histone tails; P83916; AlphaScreen HP1-beta / biotin-H3K9me3 peptide binding; Potency, µM (titrated, usually from 114 µM), for the others: at the highest dose activity change, negative = inhibition, most hits filed as inhibitors; hit rate 0.56% among 390,000; further: potency means the concentration at half of the fitted maximal effect; nearly all actives have a fitted effect of over 70% in size
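HP1-beta protein (50 nM final) preincubated 30 min at room temperature with biotinylated H3(1-18)K9me3 peptide (50 nM) in PBS pH 7.4, 0.01% Tween-20, then compound added for 30 min. AlphaScreen streptavidin donor/nickel chelate acceptor beads (10 ug/mL final), 30 min dark, luminescence read.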
BAZ2B block: blocks human BAZ2B. Q9UIF8. AlphaScreen BAZ2B-H3K14Ac peptide displacement. Potency, µM (highest dose often 114 µM), inactives show at the highest dose activity change, negative = inhibition, hits mostly inhibitors. hit rate 4.4% among 360,000. AID 504333; further: potency means the concentration at half of the fitted maximal effect; on the % scale 0 is the no-effect control and ±100 the full control effect; nearly all actives have a fitted effect of over 60% in size
Target sequence (Q9UIF8 whole entry, looked up): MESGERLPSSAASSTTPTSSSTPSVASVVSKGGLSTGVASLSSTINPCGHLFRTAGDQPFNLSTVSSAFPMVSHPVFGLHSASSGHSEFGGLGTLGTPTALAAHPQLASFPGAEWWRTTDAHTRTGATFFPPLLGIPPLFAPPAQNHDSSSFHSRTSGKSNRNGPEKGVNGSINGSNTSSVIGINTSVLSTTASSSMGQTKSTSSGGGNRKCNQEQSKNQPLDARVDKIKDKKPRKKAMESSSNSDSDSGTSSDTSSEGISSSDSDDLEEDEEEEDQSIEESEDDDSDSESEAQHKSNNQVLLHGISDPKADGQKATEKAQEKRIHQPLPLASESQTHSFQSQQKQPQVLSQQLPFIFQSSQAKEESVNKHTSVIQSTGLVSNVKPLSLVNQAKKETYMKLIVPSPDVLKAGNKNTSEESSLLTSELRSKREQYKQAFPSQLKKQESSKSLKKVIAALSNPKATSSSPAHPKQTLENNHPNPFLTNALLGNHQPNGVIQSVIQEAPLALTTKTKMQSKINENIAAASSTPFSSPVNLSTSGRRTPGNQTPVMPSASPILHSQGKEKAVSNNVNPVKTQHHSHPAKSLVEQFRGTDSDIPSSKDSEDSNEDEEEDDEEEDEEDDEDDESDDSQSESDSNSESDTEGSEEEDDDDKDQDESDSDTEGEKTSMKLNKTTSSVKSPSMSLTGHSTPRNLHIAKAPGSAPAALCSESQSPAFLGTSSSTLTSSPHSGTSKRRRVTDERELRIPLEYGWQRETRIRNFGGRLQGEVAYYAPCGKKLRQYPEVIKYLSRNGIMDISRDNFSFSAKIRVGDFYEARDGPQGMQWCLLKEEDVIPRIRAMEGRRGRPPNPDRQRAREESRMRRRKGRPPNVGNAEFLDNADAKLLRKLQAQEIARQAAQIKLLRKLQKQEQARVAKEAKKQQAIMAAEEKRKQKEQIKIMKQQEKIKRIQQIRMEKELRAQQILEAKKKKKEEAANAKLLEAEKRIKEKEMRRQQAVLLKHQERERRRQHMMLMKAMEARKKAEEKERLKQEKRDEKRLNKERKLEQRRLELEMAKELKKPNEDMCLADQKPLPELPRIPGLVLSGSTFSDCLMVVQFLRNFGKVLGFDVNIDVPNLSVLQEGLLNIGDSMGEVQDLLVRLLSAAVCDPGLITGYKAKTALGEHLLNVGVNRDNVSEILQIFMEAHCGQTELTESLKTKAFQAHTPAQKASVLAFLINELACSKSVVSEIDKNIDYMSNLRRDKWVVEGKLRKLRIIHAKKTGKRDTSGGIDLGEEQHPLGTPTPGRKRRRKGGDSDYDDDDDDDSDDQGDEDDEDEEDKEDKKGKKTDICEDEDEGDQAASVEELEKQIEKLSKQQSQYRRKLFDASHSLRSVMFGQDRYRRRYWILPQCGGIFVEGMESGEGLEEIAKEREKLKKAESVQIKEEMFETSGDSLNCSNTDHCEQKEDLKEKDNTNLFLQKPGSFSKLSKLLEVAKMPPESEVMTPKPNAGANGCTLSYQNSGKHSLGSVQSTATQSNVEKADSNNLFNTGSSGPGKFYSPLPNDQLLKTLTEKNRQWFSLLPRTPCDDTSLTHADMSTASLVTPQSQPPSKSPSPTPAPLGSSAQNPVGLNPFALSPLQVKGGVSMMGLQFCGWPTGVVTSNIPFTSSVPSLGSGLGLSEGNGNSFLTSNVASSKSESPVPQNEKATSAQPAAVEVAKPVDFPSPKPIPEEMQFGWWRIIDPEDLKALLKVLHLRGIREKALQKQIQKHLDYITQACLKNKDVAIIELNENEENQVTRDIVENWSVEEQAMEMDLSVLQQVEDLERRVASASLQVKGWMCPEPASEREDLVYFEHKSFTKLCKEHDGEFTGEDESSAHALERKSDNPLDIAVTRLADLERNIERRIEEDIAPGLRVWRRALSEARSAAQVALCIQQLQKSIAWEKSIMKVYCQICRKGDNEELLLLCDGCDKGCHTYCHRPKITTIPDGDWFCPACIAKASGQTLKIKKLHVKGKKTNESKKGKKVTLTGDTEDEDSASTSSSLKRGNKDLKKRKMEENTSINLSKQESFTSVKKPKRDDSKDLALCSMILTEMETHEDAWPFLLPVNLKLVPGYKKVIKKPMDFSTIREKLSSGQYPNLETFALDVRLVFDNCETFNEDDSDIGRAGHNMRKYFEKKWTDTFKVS
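Inhibition is scored as reduced AlphaScreen emission. The BAZ2B/b-H3(5-23)K14Ac complex (50 nM each) in PBS pH 7.4, 0.01% Tween-20 meets compound (up to 110 uM) for 30 min at RT before bead addition.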
CtBP-E1A blk: blocks the CtBP interaction with E1A | AlphaScreen GST-E1A/His-CtBP binding, 1536-well; active compounds read low | activity change, % (test concentration not listed) | hit rate 0.49% among 340,000 | AID 651724; in the data active means activity change below about -65%; inconclusive means mostly about -30% to -63%; further: on the % scale 0 is the no-effect control and ±100 the full control effect
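Steps: dispense buffer (Tris pH 8.0, NaCl 300 mM, TCEP 1 mM, BSA, Tween 20); add 5X protein mix (GST-E1A, His-CtBP, 125 nM each); pin 23 nL compound; 2 h at 37 °C, dark; add 5X beads (50 ug/mL); 1 h; read.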
G9a block: G9a (human) methyltransferase inhibition; hit rate 8.8% among 350,000; Potency, µM (doses to about 102 µM), for inactives: top-dose activity, negative = inhibition, actives largely listed as inhibitors; G9a H3K9 monomethylation, AlphaScreen, 2 h; further: potency means the concentration at half of the fitted maximal effect; on the % scale 0 is the no-effect control and ±100 the full control effect; nearly all actives have a fitted effect of over 75% in size
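AlphaScreen detection with an anti-monomethyl H3K9 antibody quantified product after a 2 h room-temperature reaction containing 500 nM biotinylated H3K9 peptide, 20 µM SAM and 20 nM enzyme, which had been preincubated 15 min with compound.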
Starred values were filed as active, the others as inactive; ? = inconclusive; · = no result shown; [ ] = dose if it differs, or a comment. Only some compounds are listed: those with a hit (about 10% of all), similar ones and a draw of the others. Unless noted, the call rests on the fitted dose curve; in most records, active means well fitted inhibition curve with a large enough effect; inconclusive means small, poorly fitted or top-dose-only effect; inactive means no such curve, though single readings can be large or run the other way.

SMILES	Six1-Eya2 blk	JMJD2A Tudor inh	HP1b chromo inh	BAZ2B block	CtBP-E1A blk	G9a block
c1ccc(CN2CCC(=NNc3nc4ccccc4[nH]3)CC2)cc1	-16.4	?	-2.9%	·	3.0	-34.0%
COc1ccc(-n2nc(C(=O)NCC(=O)N3CCN(c4ccccc4)CC3)c3ccccc3c2=O)cc1OC	-7.9	-12.7%	65.0%	2.0%	0.7	44.7µM*
CCOC(=O)c1c(C)[nH]c(C)c1S(=O)(=O)NCc1cc(C)ccc1C	-10.8	?	16.8%	50.1µM*	-5.4	?
COc1cc(Br)c(CN2CCCN(C)CC2)cc1OC	8.5	-16.6%	29.1%	-26.9%	·	70.8µM*
CC(C)CC1NC(=O)c2cc3ccccc3cc2-n2c1nc1ccc(F)cc1c2=O (centres undefined)	-0.7	·	·	·	-16.8	·
CN(CC(=O)Nc1ccccc1Br)C(=O)c1ccccc1OCc1ccccc1Cl	0.4	-4.1%	52.9%	·	-2.3	·
CN(C)c1ccc(C(CNS(=O)(=O)c2ccc3ccccc3c2)c2c[nH]c3ccccc23)cc1 (centres undefined)	?	28.2µM*	?	12.6µM*	?	10µM*
Cc1ccc(-c2cc(C(=O)O)c3cc(Br)ccc3n2)o1	?	25.1µM*	-24.8%	56.2µM*	-8.5	1.26µM*
COC(=O)c1cc(NC(=O)COC(=O)CCc2nc3ccccc3c(=O)[nH]2)cc(C(=O)OC)c1	0.1	-8.3%	30.2%	·	-6.2	·
CCOC(=O)c1cccc(NC(=O)CSc2nnc(CNc3ccc(C)cc3)n2CC)c1	-7.5	-24.4%	12.6%	50.1µM*	-21.7	?
O=C(NCCCc1nc2ccccc2n1CCCOc1ccccc1)C1CCCCC1	·	0.8%[57.1 µM]	24.1%[57 µM]	·	·	·
Cc1nc(S(=O)(=O)N2CCN(c3ccc(Cl)cc3)CC2)cn1C	·	-12.1%	20.1%[57 µM]	-1.2%	·	-4.2%[59 µM]
CCOC(=O)Cc1c(C)nc2c(-c3ccc(Cl)cc3)c(C)[nH]n2c1=O	?	-17.9%	36.6%	7.6%	13.6	50.1µM*
Cc1ccc(S(=O)(=O)N2[C@H](C(C)C)[C@H]3[C@H]4C(=O)N(c5ccccc5)C(=O)[C@H]4CC(=O)[C@H]3[C@@H]2c2ccccc2)cc1	0.6	·	·	·	0.1	·
COc1ccc(CCC(=O)N(C)CC(=O)Nc2ccc(N3CCOCC3)cc2)cc1	7.0	-13.4%	6.7%	-19.3%	3.5	24.8%[59 µM]
CCCCn1c(O)c(N=NC(=O)c2ccccc2NS(=O)(=O)c2cccs2)c2ccccc21	-20.5	-26.7%	31.0%	-31.8%	-15.7	-3.6%[59 µM]
CCCCOc1cccc(C(=O)N(Cc2cccs2)c2ccc(OC)cc2)c1	·	56.3%	84.9%	97.0%	·	69.9%[59 µM]
Cc1cccc(OCC(=O)N(Cc2ccc(F)cc2)C2CCS(=O)(=O)C2)c1C (centres undefined)	2.3	-20.9%	49.7%	?	2.7	12.8%
CCN(CC)C(=O)CS(=O)(=O)CC(=O)Nc1cc(OCCOC)c(Cl)cc1Cl	7.3	-3.5%	7.8%	3.6%	10.3	50.1µM*
COc1cccc(/C=N/NC(=O)c2c(-c3ccccc3)noc2C)c1O	-89.6*	?	19.1%	44.7µM*	-91.4*	107.0%[59 µM]
CC(=O)c1ccc(Nc2nc(=O)c3cccnc3s2)cc1	-3.4	-11.3%	19.9%	-3.1%	-5.9	?
C=CCOc1cccc(C(=O)N2CCCC(Nc3ccc4c(c3)OCCO4)C2)c1 (centres undefined)	-19.7	?	-13.5%	44.7µM*	-3.3	?
CCCCn1c(N)c(N(CCOC)C(=O)CSCc2ccc(Cl)c(Cl)c2)c(=O)[nH]c1=O	5.3	-8.3%	5.5%	1.2%	-12.6	56.2µM*
Cc1ccc(N2CCN(C(=O)NCc3noc4ccc(C)cc34)CC2)c(C)c1	·	-14.7%	28.8%	-35.3%	·	-23.2%[59 µM]
COC(=O)C1=C[C@@H](C(=O)OC)[C@@H]2C3=C(C(=O)[C@@]2(CC(C)C)NC(=O)c2ccccc2)[C@H](C)n2c(=O)n(-c4ccccc4)c(=O)n2[C@@H]3C1	·	-11.7%	43.8%	·	·	·
SMILES	Six1-Eya2 blk	JMJD2A Tudor inh	HP1b chromo inh	BAZ2B block	CtBP-E1A blk	G9a block
S=C1SCN(CCc2ccccc2)CN1CCc1ccccc1	22.5	·	·	·	0.0	·
Cc1cc(C(=O)c2cccs2)c(N)s1	-17.8	?	?	-55.4%	16.2	39.8µM*
Cc1ccc(NC(=O)CSc2nc(-c3ccccc3Cl)nc3cc(=O)[nH]n23)c(C)c1	·	-13.0%	3.0%	89.1µM*	·	-8.2%[59 µM]
CCCCOc1ccc(C(=O)CCN2CCOCC2)cc1	5.1	-18.0%[57.1 µM]	20.3%	-0.1%	19.4	22.4µM*
Cc1csc(SCC(=O)Nc2nc(-c3ccccc3)cs2)n1	-0.2	-11.5%	35.1%	10.1%	4.0	-32.1%
O=C(OCCN1CCOCC1)c1ccc(OCCN2CCOCC2)cc1	17.1	?	16.1%	-36.6%	-1.4	50.1µM*
O=C(/C=C/c1ccccc1O)c1ccccc1	10.0	-15.2%	-14.0%[57 µM]	·	13.4	·
CN1C(=O)/C(=C\c2cccc(OCc3ccccc3)c2)SC1=S	1.7	-12.3%	-7.3%	?	8.1	-12.6%
COCO[C@H]([C@@H](C)C=C(Br)Br)[C@@H](C)COCc1ccc(OC)cc1	·	77.2%	116.0%	·	·	·
COc1cc(C)c(CN2CCSCC2)cc1C	-0.9	31.6µM*	-3.1%	?	·	-31.2%[0.501 µM]
Cc1cc(C)n(C(C)CC(=O)Nc2cccc(C(F)(F)F)c2)n1 (centres undefined)	·	-14.7%	25.4%	-4.2%	·	7.0%[59 µM]
O=C1C(=O)N(C2CCS(=O)(=O)C2)C(c2cccc(O)c2)/C1=C(/O)c1ccc(Cl)cc1 (centres undefined)	7.4	?	-2.1%	79.4µM*	4.3	31.6µM*
CC(C)NC(=O)C1=CC(c2ccc3c(c2)OCO3)=NS(=O)(=O)N1C	·	-11.9%	6.3%	5.0%	·	-5.3%[59 µM]
COc1ccc(CNC(=O)CCS(=O)(=O)c2cc(Br)cc3c2N(C(=O)C2CC2)CC3)cc1	·	-9.6%	28.4%	1.3%	·	6.5%[59 µM]
CC(CNC(=O)c1cncc(O)c1)NC(=O)c1cncc(O)c1 (centres undefined)	14.1	50.1µM*	9.0%	?	8.0	44.7µM*
Cc1sc2nc(CSCC(=O)Nc3ccc(Cl)cc3F)[nH]c(=O)c2c1C	-4.8	-4.1%	20.3%	1.9%	1.2	-20.2%
CCN(CC)CCOC(=O)C(Cc1ccco1)Cc1cccc2ccccc12 (centres undefined)	-18.9	12.6µM*	?	·	-21.9	·
O=C(O)c1cc(N(Cc2ccccc2O)Cc2ccccc2O)ccc1O	·	50.1µM*	-28.3%	·	·	·
O=C(c1ccc(C(F)(F)F)cc1)N1CCC(=O)N(C(COCc2ccc(Cl)cc2)Cc2ccccc2)CC1 (centres undefined)	-4.4	-9.3%	58.7%	0.0%	-0.6	-8.6%
